In assay [1] the target is Luciferin 4-monooxygenase (Photinus pyralis) (UniProt P08659). The assay is described as follows: qHTS assay to identify small molecule inhibitors of firefly luciferase (AID 1224835). Further: nearly all actives have a fitted effect of over 25% in size. Further: potency means the concentration at half of the fitted maximal effect. In a few lines: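 Quantitative HTS format; KM concentrations of both substrates. Purified P. pyralis FLuc activity quantified from luminescence images.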
Background: qHTS replaces the single test concentration by a dilution series.

Assay [2] in a line: qHTS assay to identify small molecule agonists of the constitutive androstane receptor (CAR) signaling pathway - cell viability counter screen (AID 1224836). Further: nearly all actives have a fitted effect of over 45% in size. Further: potency means the concentration at half of the fitted maximal effect. An outline of the steps: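 HepG2-CYP2B6-hCAR, 2500 cells/well, 4 h pre-incubation; cpd 15 conc + PK11195 0.75 uM final; 23 h, 37 C/5% CO2; CellTiter-Fluor, fluorescence.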
A short description of assay [3]: qHTS assay to identify small molecule antagonists of the constitutive androstane receptor (CAR) signaling pathway - cell viability counter screen (AID 1224837). Further: nearly all actives have a fitted effect of over 45% in size. An outline of the steps:
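HepG2-CYP2B6-hCAR cells, 2500/well, 4 hr pre-incubation; compound titration, 15 conc.; CITCO 50 nM final; 23 hr, 37 C/5% CO2; CellTiter-Fluor, fluorescence intensity.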

Assay [4] is described as follows: qHTS assay to identify small molecule antagonists of the estrogen related receptor signaling pathway with the pleiotropic PPARgamma coactivator (PGC) from Tox21 10K library - cell viability counter screen (AID 1224840; active means well fitted cell-killing curve with a large enough effect in the repeat runs, not every such curve was filed as active; further: nearly all actives have a fitted effect of over 40% in size; further: potency means the concentration at half of the fitted maximal effect). An outline of the steps: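 PGC/ERR cells, 2,000/well; 6 h pre-incubation 37 C/5% CO2; cpd in DMSO via pin tool; 17.5 h 37 C; CellTiter-Fluor, 30 min; fluorescence.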

The nature of assay [5]: qHTS assay to identify small molecule antagonists of the estrogen related receptor signaling pathway with the pleiotropic PPARgamma coactivator (PGC) from Tox21 10K library (AID 1224841; call rule not given here; further: actives are mostly falling curves and most rising ones were filed inactive; nearly all actives have a fitted effect of over 50% in size). In a few lines:
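PGC/ERR cell line, 2,000 cells/well; 6 h pre-incubation 37 C/5% CO2; compounds (DMSO) pinned in; 18 h, 37 C; One-Glo, 30 min RT; luminescence.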

Assay [6] in a line: qHTS assay to identify small molecule agonists of the estrogen related receptor signaling pathway with the pleiotropic PPARgamma coactivator (PGC) from Tox21 10K library (AID 1224842). Further: nearly all actives have a fitted effect of over 15% in size. Further: potency means the concentration at half of the fitted maximal effect. In a few lines:
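PGC/ERR reporter cells (NTP line) were seeded 2,000 per well, rested 6 h at 37 C/5% CO2, then pin-dosed with compounds in DMSO for 18 h at 37 C; luciferase read by One-Glo luminescence after 30 min at room temperature.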

Assay [7] addresses Thyrotropin receptor (Homo sapiens) (UniProt P16473). The assay is described as follows: qHTS assay to identify small molecule agonists of the thyroid stimulating hormone receptor (TSHR) signaling pathway (AID 1224843; calls by dose curve; further: nearly all actives have a fitted effect of over 45% in size). In a few lines: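 TSHR-expressing HEK293 cells (800 per well) were exposed to compounds for 30 min at room temperature. cAMP was then detected by HTRF competition with cAMP-d2 and anti-cAMP cryptate, read after 1 h at room temperature. Fifteen concentrations, triplicate.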

Assay [8] is described as follows: qHTS assay to identify small molecule agonists of the hypoxia (HIF-1) signaling pathway - cell viability counter screen (AID 1224844; calls by dose curve; further: nearly all actives have a fitted effect of over 50% in size; further: potency means the concentration at half of the fitted maximal effect). An outline of the steps:
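ME-180 HRE-bla cells, 2,000/well, 0.5% dialyzed FBS; 5 hr settle, 17 hr compound at 37C/5% CO2; CCF4-AM reporter read first, then CellTiter-Glo luminescence after 30 min RT.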

Assay [9] in a line: qHTS assay to identify small molecule agonists of H2AX (AID 1224845; active means well fitted activation curve with a large enough effect in the signal ratio in the repeat runs, not every such curve was filed as active; the % refers to the signal ratio). In a few lines:
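Wild-type CHO-K1 cells plated overnight, then exposed 3 hr at 37C to compounds at 15 concentrations (0.76% DMSO). Lysed, then HTRF anti-pH2AX(S139)-cryptate/anti-H2AX-d2 detection after 24 hr at room temperature; emissions 665 and 620 nm.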

Assay [10] can be described thus: qHTS assay to identify small molecule antagonists of the estrogen related receptor (ERR) signaling pathway from Tox21 library (AID 1224848). Further: nearly all actives have a fitted effect of over 50% in size. In a few lines: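 Cells: ERR line, 2,000/well; 6 h preincubation 37 C/5% CO2. Cpd in DMSO via pin tool; 18 h, 37 C. ONE-Glo, 30 min RT, luminescence.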
Assay [11] is described as follows: qHTS assay to identify small molecule agonists of the estrogen related receptor (ERR) signaling pathway from Tox21 library (AID 1224849; calls by dose curve; further: nearly all actives have a fitted effect of over 15% in size). The note with it: ERR reporter cell line, ONE-Glo luciferase, 18 h. An outline of the steps: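 ERR cells, 6 h pre-incubation 37 C/5% CO2; cpd in DMSO pinned; 18 h 37 C; ONE-Glo added, 30 min RT; luminescence read. Agonist mode, qHTS.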

A short description of assay [12]: qHTS RealTime-Glo MT Cell Viability Assay in HepG2 cells - 24 hour (AID 1224867). Further: nearly all actives have a fitted effect of over 50% in size. Further: potency means the concentration at half of the fitted maximal effect. An outline of the steps: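 HepG2 suspension premixed with RealTime-Glo reagents is plated at 600 cells per well and left 5 h at 37 C/5% CO2. Compounds in DMSO then go in, and bioluminescence reflecting viable cell number is recorded over 40 h.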
A short description of assay [13]: qHTS RealTime-Glo MT Cell Viability Assay in HEK293 cells - 32 hour (AID 1224868). Further: nearly all actives have a fitted effect of over 50% in size. Further: potency means the concentration at half of the fitted maximal effect. An outline of the steps:
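Reads taken at 0, 8, 16, 24, 32 and 40 h from the same wells. HEK293 cells (600/well) carried RealTime-Glo reagents from seeding, with compound added after a 5 h settle at 37 C.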

Assay [14] can be described thus: A CellTox Green Cytotoxicity Assay to monitor cytotoxicity in HEK293 cells - 0 hour (AID 1224869). Further: nearly all actives have a fitted effect of over 50% in size. An outline of the steps: (§1)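 Nonlytic real-time cytotoxicity: HEK293 + CellTox Green reagent plated, 5 h preincubation, pintool compound addition (23 nL in DMSO), 37 C for 40 h, fluorescence measured at successive time points.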
Assay [15] in a line: A CellTox Green Cytotoxicity Assay to monitor cytotoxicity in HEK293 cells - 40 hour (AID 1224871). Further: nearly all actives have a fitted effect of over 45% in size. Further: potency means the concentration at half of the fitted maximal effect. In a few lines: as §1
The nature of assay [16]: qHTS assay to identify small molecule agonists of the hypoxia (HIF-1) signaling pathway (AID 1224846; active means well fitted activation curve with a large enough effect in the signal ratio in the repeat runs, not every such curve was filed as active; the % refers to the signal ratio). In a few lines: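 Cell line: CellSensor HRE-bla ME-180; 2,000 cells/well; 0.5% dialyzed FBS; 5 h preincubation; DMSO compound pin transfer; 17 h, 37C, 5% CO2; CCF4-AM added; bla FRET signal scored for activation.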
Assay [17] in a line: qHTS assay to identify small molecule agonists of H2AX - cell viability counter screen (AID 1224847; calls by dose curve; further: nearly all actives have a fitted effect of over 30% in size; further: potency means the concentration at half of the fitted maximal effect). In a few lines:
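Cells plated first: CHO-K1, 1000 per well in 10% FBS medium, incubated overnight at 37C. Then 15-point compound titration added (final DMSO 0.76%) for 3 hr. Finally CellTiter-Glo added and luminescence read.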

Assay [18] deals with Nuclear receptor subfamily 1 group I member 3 (Homo sapiens) (UniProt Q14994). As to the kind of experiment: qHTS assay to identify small molecule antagonists of the constitutive androstane receptor (CAR) signaling pathway (AID 1224838).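 Further: HepG2 cells stably expressing hCAR with CYP2B6 luciferase reporter stimulated by CITCO; nearly all actives have a fitted effect of over 40% in size.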 Further: potency means the concentration at half of the fitted maximal effect. An outline of the steps:
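HepG2-CYP2B6-hCAR cells; 4 h pre-incubation; cpd (15 conc) + CITCO 50 nM final; 24 h, 37 C/5% CO2; ONE-Glo, luminescence.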

The target is the same in assay [19]. The assay is described as follows: qHTS assay to identify small molecule agonists of the constitutive androstane receptor (CAR) signaling pathway (AID 1224839). Further: nearly all actives have a fitted effect of over 15% in size. Further: potency means the concentration at half of the fitted maximal effect.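 On activation: HepG2 cells stably carrying human CAR and a CYP2B6 luciferase reporter.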 An outline of the steps:
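HepG2-CYP2B6-hCAR cells, 2500/well, 4 h pre-incubation; compounds 15 conc.; PK11195 0.75 uM final; 24 h, 37 C/5% CO2; ONE-Glo luciferase read.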

Assay [20] can be described thus: qHTS RealTime-Glo MT Cell Viability Assay in HepG2 cells - 40 hour (AID 1224870). Further: nearly all actives have a fitted effect of over 50% in size. Further: potency means the concentration at half of the fitted maximal effect. In a few lines: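 HepG2 cells mixed with RealTime-Glo MT reagents (NanoLuc plus cell-permeant prosubstrate) were seeded at 600 cells/well, incubated 5 h at 37 C/5% CO2, then pinned with compounds in DMSO; nonlytic luminescence tracked viability during 40 h treatment.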

The values below come from PubChem BioAssay (Tox21).

Structures are written as SMILES. Several values for one entry are separate records, joined by “and”; a condition that tells them apart may be missing. Equal values may be shown once. Inconclusive results are not listed. Where a structure was tested more than once in an assay, its records may differ in their call. Activity calls are given as the source filed them. Unless noted, the call rests on the fitted dose curve; in most records, active means well fitted curve in the direction sought with a large enough effect in the repeat runs; inconclusive means weak or mixed curves; inactive means no such curve, though single readings can be large; an effect the other way counts as inactive or inconclusive.
On the % scale 0 is the no-effect control and ±100 the full control effect.

Chain of Thyrotropin receptor (Homo sapiens) (P16473 whole entry, looked up): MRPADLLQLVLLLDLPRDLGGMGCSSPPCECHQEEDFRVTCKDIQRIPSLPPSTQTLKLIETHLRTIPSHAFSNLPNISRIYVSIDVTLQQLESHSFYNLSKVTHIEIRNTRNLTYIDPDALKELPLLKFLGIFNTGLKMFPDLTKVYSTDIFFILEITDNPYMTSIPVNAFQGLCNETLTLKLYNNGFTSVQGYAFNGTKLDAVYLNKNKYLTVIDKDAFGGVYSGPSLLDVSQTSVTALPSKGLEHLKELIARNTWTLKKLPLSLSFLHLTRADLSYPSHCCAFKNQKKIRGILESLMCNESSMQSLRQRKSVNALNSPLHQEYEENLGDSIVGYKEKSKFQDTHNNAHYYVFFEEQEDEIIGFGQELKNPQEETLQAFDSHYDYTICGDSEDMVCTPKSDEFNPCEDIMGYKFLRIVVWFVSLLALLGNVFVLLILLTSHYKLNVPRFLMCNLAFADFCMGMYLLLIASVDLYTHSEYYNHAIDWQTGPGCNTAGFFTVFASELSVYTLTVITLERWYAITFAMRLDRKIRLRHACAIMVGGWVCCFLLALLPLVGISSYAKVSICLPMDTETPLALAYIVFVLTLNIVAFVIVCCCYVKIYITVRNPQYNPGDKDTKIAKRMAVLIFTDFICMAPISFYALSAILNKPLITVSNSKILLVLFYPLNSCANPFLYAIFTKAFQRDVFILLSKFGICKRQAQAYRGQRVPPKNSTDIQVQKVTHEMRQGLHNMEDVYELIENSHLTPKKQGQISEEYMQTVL
Chain of Nuclear receptor subfamily 1 group I member 3 (Homo sapiens) (Q14994 whole entry, looked up): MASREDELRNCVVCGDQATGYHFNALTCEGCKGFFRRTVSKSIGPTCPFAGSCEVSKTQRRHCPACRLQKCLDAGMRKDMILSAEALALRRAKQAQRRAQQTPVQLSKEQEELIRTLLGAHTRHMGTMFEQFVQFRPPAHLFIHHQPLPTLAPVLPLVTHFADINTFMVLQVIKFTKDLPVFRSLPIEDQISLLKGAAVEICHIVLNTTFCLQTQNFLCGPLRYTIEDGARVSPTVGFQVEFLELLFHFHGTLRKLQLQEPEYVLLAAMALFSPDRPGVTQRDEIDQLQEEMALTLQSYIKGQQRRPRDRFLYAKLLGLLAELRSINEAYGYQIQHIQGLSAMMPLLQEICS
Chain of Luciferin 4-monooxygenase (Photinus pyralis) (P08659 whole entry, looked up): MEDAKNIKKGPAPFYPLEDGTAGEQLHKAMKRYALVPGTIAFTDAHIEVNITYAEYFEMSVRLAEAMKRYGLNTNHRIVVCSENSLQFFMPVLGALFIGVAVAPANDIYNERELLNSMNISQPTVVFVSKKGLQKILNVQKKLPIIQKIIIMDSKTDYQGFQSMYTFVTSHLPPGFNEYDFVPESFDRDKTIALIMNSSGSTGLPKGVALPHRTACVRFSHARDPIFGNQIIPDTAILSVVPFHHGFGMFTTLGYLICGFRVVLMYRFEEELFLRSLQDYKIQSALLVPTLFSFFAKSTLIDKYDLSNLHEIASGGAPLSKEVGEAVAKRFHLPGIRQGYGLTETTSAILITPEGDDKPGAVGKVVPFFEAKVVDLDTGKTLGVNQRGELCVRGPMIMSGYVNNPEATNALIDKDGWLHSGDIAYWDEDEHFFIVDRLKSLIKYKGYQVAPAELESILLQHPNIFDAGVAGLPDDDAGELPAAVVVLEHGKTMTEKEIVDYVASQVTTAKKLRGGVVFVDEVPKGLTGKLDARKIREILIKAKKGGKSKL

Turning to `O=C=Nc1ccc(Cc2ccc(N=C=O)cc2)cc1`, the Potency entry in [1], in [2], in assay [3], in assay [4], in [5] and in assay [6] was “inactive” in each case. In addition, the Potency entry in assay [7], in assay [8], in [10], in [12], in assay [13] and in assay [14] was “inactive” each time. In addition, in assay [15], the Potency entry was “inactive”. Further, the compound was classed as inactive in assay [9]. Further, the figures for the activity change, positive = activation in assay [11] (at 42.5 µM (top of the series)) and in assay [11] (at 92.4 µM (top of the series)) were 2.14% (inactive) and -19.6% (inactive), respectively.
Take `Cc1ncc[nH]1`: the Potency result in assay [1], in [2], in [3], in assay [4], in assay [7] and in [8] was “inactive” in each case. The Potency result in [16], in [17], in [12], in [13] and in assay [14] was “inactive” throughout.
In the case of `Cn1cnc([N+](=O)[O-])c1Sc1ncnc2nc[nH]c12`, the Potency entry in [1], in assay [19], in assay [4], in assay [5], in assay [7] and in [8] was “inactive” each time. Further, the Potency entry in assay [17], in assay [10], in [12], in assay [14] and in assay [20] was “inactive” throughout. Moreover, the Potency is 6.82 µM (active) in [2]; 4.83 µM (active) and 11.9 µM (active) in assay [18]; 24.2 µM (active) and inactive in assay [6]; 19.4 µM (active) in assay [13]; 34.5 µM (active) and inactive in [15]. For the same compound, the call in assay [9] was inactive. The activity change, positive = activation in assay [11] (at 42.5 µM (top of the series)) is 8.83% (inactive); in [11] (at 92.4 µM (top of the series)), 19.9% (active).
Take `O=P(O)(O)O`: the Potency entry in assay [2], in [3], in assay [4], in [7], in assay [8] and in [16] was “inactive” throughout. For the same compound, the Potency entry in assay [17], in [12], in assay [13] and in assay [15] was “inactive” in each case.
For `CCC(C)OC(=O)c1ccc(O)cc1` (stereo not given), the Potency entry in assay [2], in assay [3], in [18], in [4], in assay [5] and in assay [7] was “inactive” throughout. In addition, the Potency entry in assay [8], in [16], in [17], in [10], in assay [12] and in assay [20] was “inactive” throughout. Moreover, in assay [19], the Potency was 61.5 µM (active) and 54.5 µM (active). The activity change, positive = activation in assay [11] (at 92.4 µM (top of the series)) was 6.7% (active).
On to `Nc1ccccc1N`, for which the Potency in assay [1] is 8.15 µM (active) and 1.78 µM (active); in assay [19], 24.3 µM (active); in assay [8], 43.6 µM (active); in assay [15], 50.1 µM (active). For the same compound, the Potency entry in [18], in assay [4], in assay [16], in [17], in assay [12] and in assay [13] was “inactive” in each case. In addition, in assay [20], the Potency entry is “inactive”.
Take `CN(C)CCC=C1c2ccccc2CCc2ccccc21`: the Potency entry in assay [1], in [19], in assay [14] and in [15] was “inactive” in each case. For the same compound, the Potency in assay [18] is 48.6 µM (active); in assay [4], 48.6 µM (active) and inactive; in [8], 38.9 µM (active); in [12], “inactive and 43.6 µM (active)”; in assay [20] it was “inactive and 54.9 µM (active)”. For the same compound, the compound was called inactive in assay [9].
For the compound `CC(=O)O[C@]1(C(C)=O)CC[C@H]2[C@@H]3C=C(Cl)C4=CC(=O)[C@@H]5C[C@@H]5[C@]4(C)[C@H]3CC[C@@]21C`, the Potency entry in assay [1], in assay [2], in [3], in assay [4], in assay [7] and in [8] was “inactive” each time. For the same compound, the Potency result in assay [20] and in assay [15] was “inactive” each time. Also, in assay [9], the call was inactive. Moreover, the Potency in assay [13] is 24.5 µM (active) and inactive.
For `O=C(c1ccc(OCCN2CCCCC2)cc1)c1c(-c2ccc(O)cc2)sc2cc(O)ccc12`, the Potency entry in [18], in assay [19] and in assay [14] was “inactive” throughout. The Potency is 24.4 µM (active) and 30.6 µM (active) in assay [4]; 43.7 µM (active) and 49 µM (active) and inactive in assay [8]; 113 µM (active) and inactive in assay [17]; 54.9 µM (active) and inactive in [12]; 19.5 µM (active) and 23.9 µM (active) in assay [13]; 54.9 µM (active) and inactive in [20]. Moreover, in assay [15], the Potency was 55 µM (active) and 54.9 µM (active). Also, the call in assay [9] was inactive.
For `CC(C)CC(C)(O)C#CC(C)(O)CC(C)C` (stereo not given), the Potency entry in assay [2], in [3], in assay [18], in assay [19], in assay [4] and in assay [5] was “inactive” throughout. For the same compound, the Potency result in assay [6], in assay [7], in assay [8], in assay [16], in [17] and in assay [10] was “inactive” each time. The Potency entry in assay [12], in [13], in assay [14], in [20] and in assay [15] was “inactive” in each case. Further, in assay [11] (at 92.4 µM (top of the series)), the activity change, positive = activation was -11.8% (inactive) and -19.1% (inactive).
